We go through 49 compounds from ChEMBL document CHEMBL3988442, “University of Dundee, Small-Polar-MMV Screening Library” (2021).

The subject of this assay is Trypanosoma brucei. Briefly: Trypanosoma brucei 72 hour study. Format: functional, organism-based. Also noted: scale not given: in the data most compounds retested in dose-response had high values.

Structures are written as SMILES. Screen size: about 66,000 compounds; about 960 (1.5%) showed an effect of 50% or more. Many of the other results were omitted from the sample, so strong results are more common in it than they were.

`Cc1cccc(NC(=O)c2csc(NCC(C)C)n2)n1`: the “Percent Effect” value (30 µM, 30.03 µM) is on record as -6.262%. Same read-out and setting: as for `CC(C)CNc1nc(C(=O)/N=c2\[nH]nc(C(C)(C)C)s2)cs1`, the figure is -9.789%.

`O=C(O)C(F)(F)F.O=C(c1cscn1)N1CC[C@@H]2[C@@H]1CCN2C1CCOCC1`: the “Percent Effect” value (30.3 µM, […]) is recorded as -53.41%. With `O=C(O)C(F)(F)F.O=C(c1ccccn1)N1CCc2ncc(Cn3cccn3)n2CC1`, the “Percent Effect” value (30.3 µM, […]) is recorded as -7.142%. With `Cc1ccc(S(=O)(=O)N2C[C@H]3C[C@H](NC(=O)c4cnn(C)c4)[C@H]3C2)cc1`, where the note is “30.3 µM, […]”, the “Percent Effect” value is -2.175%.

Regarding `COc1c(CNCc2cccc(Cn3ccnc3C)c2)c(C)nn1C.Cl`, the “Percent Effect” value is -2.374% (30.3 µM, […]) and -46.4% (10 mM, 10 mM as filed; unlikely as a test dose). Regarding `CC(C)c1nc2c(n1C)CCN(Cc1nc(-c3ccoc3)no1)C2`, the “Percent Effect” value (30.3 µM, […]) is listed as -0.2084%. In the case of `Cn1c(C2CC2)nc2c1CCN(Cc1nc(-c3ccsc3)no1)C2`, the “Percent Effect” value (30.3 µM, […]) is -7.992%. As for `CC(C)c1nc2c(n1C)CCN(Cc1nc(-c3ccsc3)no1)C2`, where the note is “30 µM, 30.03 µM”, the “Percent Effect” value amounted to 59.36%.

Turning to `COc1ccc(CN(C)[C@@H]2COC[C@H]2c2ccc(F)cc2)c(OC)c1.O=C(O)CC(O)(CC(=O)O)C(=O)O`, the “Percent Effect” value (30.3 µM, […]) came to 4.622%. For `Br.CCOc1ccc(N(CC(=O)c2ccccc2)C2=NCCCCC2)cc1`, the “Percent Effect” value (30 µM, 30.03 µM) came to 25.81%.

Regarding `COc1ccccc1CN1C[C@@H]2CN(C(C)=O)CCO[C@@H]2C1.O=C(O)C(F)(F)F`, the “Percent Effect” value (30.3 µM, […]) is reported as -77.53%.

`CN(Cc1nc(N2CCCC2)ncc1-c1ccncc1)C(=O)C(C)(C)C.Cl`: the “Percent Effect” value (30.3 µM, […]) was determined as 34.69%.

Turning to `CN(Cc1ccncn1)C(=O)C1(Oc2ccc(Cl)cc2)CCNCC1`, the “Percent Effect” value (30.3 µM, […]) was -35.89%. In the case of `O=C(N[C@@H]1CCCNC1)C1(Oc2ccc(Cl)cc2)CCNCC1`, under “30 µM, 30.03 µM”, the “Percent Effect” value is -80.08%. On to `CN(C)C(=O)C1(Oc2ccc(Cl)cc2)CCNCC1`, for which, for the setting “30.3 µM, […]”, the “Percent Effect” value is listed as -28.66%. Take `CN(Cc1ccoc1)C(=O)C1(Oc2ccc(Cl)cc2)CCNCC1`: the “Percent Effect” value (30.3 µM, […]) is 99.82%.

In the case of `Cc1ccc(OC2(C(=O)NC(C)Cc3ccncc3)CCNCC2)cc1` (stereo not given), for the setting “30 µM, 30.03 µM”, the “Percent Effect” value is -4.697%.

Turning to `Cc1ccc(OC2(C(=O)N(C)Cc3ccoc3)CCNCC2)cc1`, the “Percent Effect” value (30.3 µM, […]) is 91.09%. As for `CC(C)CN1CCC2(CCN(Cc3ccsc3)CC2)C1=O`, the “Percent Effect” value (30.3 µM, […]) stood at 2.917%. `CC(C)CNC(=O)N1CCC2(CC1)OC(C(N)=O)Cn1ccnc12.O=C(O)C(F)(F)F` (stereo not given): the “Percent Effect” value (30.3 µM, […]) is on record as -37.34%. Turning to `COCC[C@]1(O)CCN(Cc2nnc(C)s2)C[C@H]1C`, under “30.3 µM, […]”, the “Percent Effect” value is on record as -14.31%.

In the case of `O=C(O)C(F)(F)F.O=C(c1cccnc1)N1CCCC2(COCCN(c3ccccc3)C2)C1` (stereo not given), the “Percent Effect” value (30.3 µM, […]) is recorded as -43.99%.

Consider `Cc1ccc(CN2CC[C@@H](O)[C@@H]2Cc2cnn(C)c2)o1.O=C(O)C(F)(F)F`, for which the “Percent Effect” value (30.3 µM, […]) is -387.9%. Still for that read-out and setting: as for `CNC(=O)C1(CCCc2ccncc2)CCCCN1.Cl` (stereo not given), the figure is -5.403%; as for `COCCOC1CCN(C(C(=O)O)c2ccc(OC)c(F)c2)CC1` (stereo not given), -2.66%. Take `O=C(O)c1cc(/C=C/c2cccc3ccccc23)ncn1`: the “Percent Effect” value (30 µM, 30.03 µM) is on record as 18.14%. Take `Cn1ccnc1CN1CCC2(COCCN(Cc3ccsc3)C2)C1` (stereo not given): the “Percent Effect” value (30 µM, 30.03 µM) was 61.78%. Turning to `Cn1ccnc1CN1CCC2(CC1)COCCN(c1ncccn1)C2`, the “Percent Effect” value (30.3 µM, […]) is reported as 7.51%. The same measure, in the same setting: as for `Cn1ccnc1CN1CCC2(COCCN(S(=O)(=O)C3CC3)C2)C1` (stereo not given), the figure is 11.66%. Consider `Cc1noc(CN2C[C@H]3CC[C@@H]2CN(C2Cc4ccccc4C2)C3)n1`, for which the “Percent Effect” value (30 µM, 30.03 µM) is 16.7%. In the case of `CC(=O)Nc1nc(C2CCN(C(=O)c3cccnc3)CC2)cs1`, the “Percent Effect” value (30 µM, 30.03 µM) is listed as 31.28%. For `Cc1noc(C)c1CN1CCc2ncnc(-c3ccc(F)cc3)c2CC1.O=C(O)C(F)(F)F`, the “Percent Effect” value (30.3 µM, […]) was -81.82%.

For the compound `Cc1ccc(S(=O)(=O)NCCNc2cc(-n3cccc3)ncn2)c(C)c1`, for the setting “30.3 µM, […]”, the “Percent Effect” value is on record as 53.4%. Same read-out and setting: in the case of `O=S(=O)(NCCNc1cc(-n2cccc2)ncn1)c1cccs1` it was 16.28%; in that of `CCS(=O)(=O)NCCNc1cc(-n2cccc2)ncn1`, 14.19%.

As to `CNC(=O)CN1CCCC12CCN(C(=O)c1cccc(F)c1)CC2.O=C(O)C(F)(F)F`, under “30.3 µM, […]”, the “Percent Effect” value is recorded as -1.054%. Turning to `O=C(NCc1ccco1)[C@H]1C[C@@H]2CCN(c3nncs3)C[C@H]2O1.O=C(O)C(F)(F)F`, for the setting “30.3 µM, […]”, the “Percent Effect” value is reported as -27.54%. With `COc1cc2nc(NCc3cc(C)on3)nc(N)c2cc1OC`, for the setting “30.3 µM, […]”, the “Percent Effect” value is -6.228%. As for `COc1ccccc1NCC(=O)NCc1scnc1C`, the “Percent Effect” value (30 µM, 30.03 µM) is -18.47%. On to `COc1cc2nc(NCc3scnc3C)nc(N)c2cc1OC`, for which the “Percent Effect” value (30.3 µM, […]) was found to be 86.68%. `COCCN1CCc2cc(C(=O)O)c(NCC3CC3)nc2CC1.O=C(O)C(F)(F)F.O=C(O)C(F)(F)F`: the “Percent Effect” value (30.3 µM, […]) is -92.37%. With `CCCn1nccc1C(=O)Nc1nc(C)c(C)s1`, the “Percent Effect” value (30.3 µM, […]) is 41.43%.

As to `CCCn1nccc1C(=O)Nc1ncc(C)s1`, where the note is “30.3 µM, […]”, the “Percent Effect” value was 83.34%. In the case of `CCn1nccc1C(=O)Nc1nc(C)c(C(C)=O)s1`, the “Percent Effect” value (30.3 µM, […]) is -2.793%. Consider `COCC1CC2(CCN(Cc3ccco3)CC2)CN1C(C)C.O=C(O)C(F)(F)F.O=C(O)C(F)(F)F` (stereo not given), for which the “Percent Effect” value (30 µM, 30.03 µM) was found to be 42.98%. For `COc1cc(N2CCCC(c3nccn3Cc3cscn3)C2)nc(N)n1` (stereo not given), the “Percent Effect” value (30 µM, 30.03 µM) came to 59%. Take `COCCn1ccnc1C1CCCN(c2cc(OC)nc(N)n2)C1` (stereo not given): the “Percent Effect” value (30 µM, 30.03 µM) was -68.81%. Regarding `COc1cc(N2CCCC(c3nccn3CCN(C)C)C2)nc(N)n1` (stereo not given), the “Percent Effect” value (30 µM, 30.03 µM) turned out to be 42.15%.
